Assay results as given in PubChem BioAssay.

test: growth effects on S. cerevisiae YJM789 – YJM789 clinical isolate, OD600, 24 h, basal, primary screen (AID 1089); details: higher = more signal, called active from +8 up or from −8 down;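 note: growth of clinical yeast isolate S. cerevisiae YJM 789 seeded 1000 cells per well; test concentration not given here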

z-score, inactive:
COc1cc2c(cc1OC)CN(C(=O)[C@@H]1[C@H]3C(=O)O[C@H](c4ccccc4)[C@H](c4ccccc4)N3[C@H](c3ccc(OCCO)cc3)[C@@]13C(=O)Nc1ccc(C#CC4(O)CCCCCC4)cc13)CC2 0.972, C=C(/C(=C/C[C@H](OC(C)=O)c1cccc(OCCO)c1)c1cnc2ccccc2c1)C(C)C 1.9, OCCCC1=CC(c2ccc(CN3CCCC3)cc2)N(Cc2sc3ccccc3c2Cl)CC1 (stereo not given) -0.72, CCOC(=O)C[C@H]1[C@H](OC(=O)c2ccccc2-c2ccccc2)[C@@H](NC(=O)C2CCCCC2)c2cc(OCCCO)ccc2N1C(=O)Cc1ccc(OC)cc1 -0.93, CN1C(=O)C2C=CC(C(O)c3cccc4ccccc34)N(N3CCCCC3)C2C1=O (stereo not given) -0.0899, CC1=C([C@H](O)CCc2ccccc2)[C@H](CO)[C@@H]2C(=O)N(C)C(=O)[C@@H]2C1 0.618, O=C1O[C@@H](c2ccccc2)[C@@H](c2ccccc2)N2[C@@H](c3ccc(OCCO)cc3)[C@]3(C(=O)Nc4ccccc43)[C@@H](C(=O)O)[C@H]12 0.264, C=C(/C(=C/C[C@@H](OC(C)=O)c1cccc(OCCO)c1)c1cc(C(=O)OC)ccc1OC)C(C)C -0.373, CCOC(=O)C[C@H]1[C@H](OC(=O)c2cc3ccccc3oc2=O)[C@@H](NC(=O)c2ccc(-c3ccccc3)cc2)c2cc(OCCCO)ccc2N1C(=O)c1ccc2ccccc2n1 0.443, CC[C@H]1C2=C3C(CC[C@H]4C(OCc5ccc(F)cc5C(F)(F)F)OC[C@](C)([C@@H]34)N(C(=O)OC(C)(C)C)C2)C(COC)C1COC (stereo not given in full) 0.242, C=CCOC(=O)[C@H]1[C@@H]2C(=O)O[C@@H](c3ccccc3)[C@@H](c3ccccc3)N2[C@@H](c2ccc(OCCOC(=O)[C@H]3C[C@H]4C(=O)N[C@@H](CCCCNC(C)=O)C(=O)N4[C@H]3c3ccc(O)cc3)cc2)[C@]12C(=O)Nc1ccccc12 -5.42, [N-]=[N+]=Nc1ccccc1[C@@H]1OC(c2ccc(OCCCO)cc2)=N[C@]1(Cc1ccccc1)C(=O)NCC(O)CO (stereo not given in full) -0.281, COc1ccc(C(O)C2C=CC3C(=O)N(c4ccccc4)C(=O)C3N2Nc2ccc([N+](=O)[O-])cc2)cc1 (stereo not given) 0.137, O=C1OCC=C[C@H]2OC34C=CCN(Cn5nnc6ccccc65)C(=O)[C@H]3N(CCCO)C(=O)[C@@H]4[C@@H]12 (stereo not given in full) 0.465, CCC[C@@H]1C[C@@]1(CCC)[C@@H](NC(=O)OCc1ccccc1)c1ccc(-c2ccccc2)cc1 -0.979, CC(C)(C)OC(=O)CC[C@@]1(C(=O)NCc2ccccc2)N=C(c2ccc(OCCCO)cc2)O[C@@H]1c1ccccc1N=[N+]=[N-] 0.704, COCCCNC(=O)[C@]1(CCS(=O)(=O)c2ccccc2)N=C(c2ccc(OCCCO)cc2)O[C@@H]1c1ccccc1CN=[N+]=[N-] 1.52, C=C(COC)/C(=C/C[C@H](OC(=O)c1ccncc1)c1ccccc1OCCO)c1cnc2ccccc2c1 -1.77, O=C(NCC(F)(F)F)[C@@H]1c2ccccc2C(=O)N(Cc2cc(F)cc(C(F)(F)F)c2)[C@H]1c1ccc(CO)cc1 0.0042, Cc1ccccc1C(O)C1C=CC2C(=O)N(C)C(=O)C2N1N(c1ccccc1)c1ccccc1 (stereo not given) 0.787, COCCOC(=O)N1C(=O)[C@@]2(c3cc(C#CC4=CCCCC4)ccc31)[C@H](C(N)=O)[C@H]1C(=O)O[C@H](c3ccccc3)[C@H](c3ccccc3)N1[C@@H]2c1ccccc1OCCO 0.908, C[N+](C)(C)CCCCCCNC(=O)[C@H]1C[C@H]2C(=O)NCC(=O)N2[C@H]1c1ccc(O)cc1 -0.374, O=C1OCC=C[C@H]2OC34C=CCN(Cc5ccccc5)C(=O)[C@H]3N(CCCCCCO)C(=O)[C@@H]4[C@@H]12 (stereo not given in full) -0.997, COc1ccc(-c2nc(-c3ccccc3)c3c(c2C)CO[Si]3(C(C)C)C(C)C)cn1 -0.195, COCCOC(=O)N1C(=O)[C@@]2(c3cc(C#CC4(O)CCCCCC4)ccc31)[C@H](c1ccc(O)cc1)N1[C@H](c3ccccc3)[C@H](c3ccccc3)OC(=O)[C@H]1[C@@H]2C(=O)NC[C@H](O)c1ccccc1 0.0316
